Screening data deposited in PubChem by National Center for Advancing Translational Sciences (NCATS).
PNC inhibitor – High Content Assay for Compounds that inhibit the Assembly of the Perinucleolar Compartment; PC3M PTB-GFP, PNC prevalence imaging, 16 h; stronger effect = lower value; activity change (PNC), negative = inhibition, % at 10 µM; hit rate 3.1% among 140,000; AID 2417, 2010;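 active means readout at or below -70, meaning at least 70% loss of cells showing the perinucleolar compartment, a nuclear body marking cancer cells; inconclusive means readout between -30 and a set limit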;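 further: plate controls were DMSO wells for no effect and camptothecin positive control wells for full effect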
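PC3M cells stably expressing PTB-GFP, 750–1000 cells/well, treated 16 h at 37 °C with compound (23 nl of library stock), in duplicate. After paraformaldehyde fixation and Hoechst stain, imaged at 20x; PNC prevalence scored by image analysis.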
Tau fluor cs – Counterscreen qHTS for Inhibitors of Tau Fibril Formation, Fluorescence Polarization; tau K18 P301L Alexa594 fluorescence, heparin fibrillization; Potency, µM (doses to about 57.7 µM), for inactives: at the highest dose activity change, negative = decrease; hit rate 0.93% among 280,000; AID 1463, 2008; further: potency means the concentration at half of the fitted maximal effect; nearly all actives have a fitted effect of over 55% in size
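Human tau K18 P301L (15 uM unlabeled, 0.24 uM Alexa 594-labeled) in 100 mM sodium acetate pH 7 with 20 uM heparin, 6 hr at 37 C. ThT 30 uM added, 1 hr ambient; Alexa 594 FP and total fluorescence read at 555/632 nm.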
NPSR antagonist – qHTS Assay for Antagonists of the Neuropeptide S Receptor: cAMP Signal Transduction; Q6W5P4; CHO-NPSR cells, cAMP TR-FRET, antagonist mode; Potency, µM (doses to about 38.3 µM), for the others: top-dose activity change, negative = inhibition, most hits filed as inhibitors; hit rate 1% among 220,000; further: potency means the concentration at half of the fitted maximal effect; nearly all actives have a fitted effect of over 50% in size
Target sequence (Q6W5P4 whole entry, looked up): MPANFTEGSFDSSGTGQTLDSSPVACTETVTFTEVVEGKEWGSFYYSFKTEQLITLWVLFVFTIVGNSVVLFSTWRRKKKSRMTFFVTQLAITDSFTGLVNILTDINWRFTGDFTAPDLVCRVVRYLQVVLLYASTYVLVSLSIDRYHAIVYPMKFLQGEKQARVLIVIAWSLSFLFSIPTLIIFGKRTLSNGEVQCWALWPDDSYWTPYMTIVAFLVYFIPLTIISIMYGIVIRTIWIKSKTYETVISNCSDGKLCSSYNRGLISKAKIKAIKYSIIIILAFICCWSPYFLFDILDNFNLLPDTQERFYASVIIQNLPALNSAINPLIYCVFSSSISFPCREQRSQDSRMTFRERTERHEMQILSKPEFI
KDM4E inh – qHTS Assay for Inhibitors of Human Jumonji Domain Containing 2E (JMJD2E). Lysine-specific demethylase 4E (Homo sapiens), B2RXH2. hit rate 1.6% among 230,000. Potency, µM (top dose mostly 57.1 µM), inactives show at the highest dose activity change, negative = inhibition, actives largely listed as inhibitors. JMJD2E catalytic domain, FDH-coupled NADH fluorescence (FDH is formaldehyde dehydrogenase);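 further: potency means the concentration at half of the fitted maximal effect; 0% = wells with enzyme and -100% = buffer wells without enzyme; nearly all actives have a fitted effect of over 50% in size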
Tau ThT inhib – qHTS for Inhibitors of Tau Fibril Formation, Thioflavin T Binding. recombinant tau K18 P301L, heparin-induced fibrillization, ThT fluorescence. Potency, µM (top dose mostly 57.4 µM), for the others: top-dose activity, negative = inhibition, most hits filed as inhibitors. hit rate 2.1% among 270,000; further: potency means the concentration at half of the fitted maximal effect; nearly all actives have a fitted effect of over 55% in size
Target sequence (P10636 561-689 P618L limits assumed): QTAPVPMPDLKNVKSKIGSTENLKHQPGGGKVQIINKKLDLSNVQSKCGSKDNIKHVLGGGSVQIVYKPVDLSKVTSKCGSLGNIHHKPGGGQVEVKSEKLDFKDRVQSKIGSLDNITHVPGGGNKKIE
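Using a mix of unlabeled (15 uM) and Alexa 594-labeled (0.24 uM) tau K18 P301L, heparin-triggered fibrillization over 6 hr at 37 C was scored by ThT fluorescence.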
Tau FP inhib – qHTS for Inhibitors of Tau Fibril Formation, Fluorescence Polarization; Microtubule-associated protein tau (Homo sapiens), P10636; K18 P301L tau heparin fibrillization, Alexa594 FP, 6 h; Potency, µM (titrated, usually from 57.7 µM), for inactives: top-dose activity, negative = inhibition, hits mostly inhibitors; hit rate 0.39% among 280,000; AID 1468, 2008; further: potency means the concentration at half of the fitted maximal effect; nearly all actives have a fitted effect of over 55% in size
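Quantitative HTS format: compounds meet 15 uM recombinant K18 P301L tau and Alexa 594-tau tracer in 100 mM sodium acetate pH 7; 20 uM heparin triggers fibrillization at 37 C over 6 hr; FP gives the signal.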
The depositor's hits bear a star; ? = inconclusive; . = no result given; ! = a repeat was not active; [ ] = another dose, or the depositor's remark. Rows were chosen to be rich in hits. Some 5.1% of all compounds tested hit in one or more screens of this group. Unless noted, the call rests on the fitted dose curve; in most records, active means well fitted curve in the direction sought with a large enough effect; inconclusive means small, poorly fitted or top-dose-only effect, or another doubt; inactive means no such curve, though single readings can be large; an effect the other way counts as inactive or inconclusive. Unless noted, on the % scale 0 is the no-effect control and ±100 the full control effect.

SMILES	PNC inhibitor	Tau fluor cs	NPSR antagonist	KDM4E inh	Tau ThT inhib	Tau FP inhib
Nc1nc2ccccc2n1C(=O)CCc1ccccc1	-86.7*	-4.3%	-5.0%[46.1 µM]	6.7%	-14.1%	-2.8%
Cc1ccc(O)c(-c2ccnc3cc(-c4ccc(Cl)cc4)nn23)c1	.	?	.	.	4.6%	31.6µM*
COC(=O)Cn1c(=NC(=O)C2COc3ccccc3O2)sc2cc(S(N)(=O)=O)ccc21 (stereo not given)	-134.0*	-1.9%	-3.9%	-8.4%	3.7%	-4.2%
CS(=O)(=O)N(CC(=O)N1CCN(c2ccccc2F)CC1)C1CCCCC1	-88.0*	8.3%	-14.6%[46.1 µM]	-1.9%	10.6%	2.8%
CC1(C)NC(=O)N(CCOCCOc2ccc3ccccc3c2Br)C1=O	-111.1*	-18.3%	3.7%[46.1 µM]	2.2%	-14.3%	11.4%
COc1cccc(Cn2c(NCc3ccc(C)cc3)nc3c2c(=O)n(C)c(=O)n3C)c1	.	-24.5%	.	.	-1.6%	10.7%
O=C(NCc1ccccc1Cl)c1cc(=O)[nH]c2ccc(S(=O)(=O)N3CCCCC3)cc12	.	-1.4%	.	.	7.5%	-13.9%
Cc1cccc(NC(=O)CSc2nc(C)c(CC(=O)c3ccc(Br)cc3)c(C)c2C#N)c1C	-27.5	-17.1%	6.31µM*	6.4%	-7.4%	-2.6%
CCOC(=O)c1ccc(NC(=O)CS(=O)(=O)Cc2nc(-c3ccc(C)cc3)oc2C)cc1	.	-19.6%	.	.	-3.4%	-18.1%
NC(=O)c1cccc(N=Cc2cc(Cl)cc(Cl)c2O)c1	.	3.7%	-39.0%	-9.4%	0.9%	10.9%
COc1cc2c(cc1OC)C(c1ccc(F)cc1)N(c1ccc(F)cc1)C(=O)C2 (stereo not given)	.	-22.9%	.	.	-13.5%	-7.1%
CCCc1nn2c(=O)cc(COC(=O)CNC(=O)COc3ccc(C)cc3)nc2s1	.	-8.3%	.	.	-13.6%	-2.5%
CCCSCCCNC(=O)C1CCN(c2nn3cc(-c4ccc(F)cc4)nc3s2)CC1	.	-8.6%	.	.	?	-10.4%
Cc1cccc(-c2nc3ccccc3n2Cc2ccccc2)c1	.	-17.3%	.	.	-21.6%	-0.7%
COc1ccccc1-c1noc(-c2ccc(N3CCN(C)CC3)c([N+](=O)[O-])c2)n1	.	-6.2%	.	.	-2.7%	3.1%
COc1ccc(CNC(=O)C2=C(C)C(=O)OC23CCN(C(C)=O)CC3)cc1	.	0.9%	.	.	3.0%	0.4%
CCOC(=O)CCS(=O)(=O)c1nc(-c2ccccc2)cc(C(F)(F)F)n1	-8.1	4.1%	7.94µM*	-25.1%	-1.5%	0.6%
CCc1ccccc1NC(=O)c1cc(S(=O)(=O)N2CCc3ccccc32)ccc1F	.	-29.8%	.	.	-15.1%	-7.7%
COc1ccc2oc(=O)c(C(=O)NCCc3c(C)[nH]c4c(C)cccc34)cc2c1	.	15.8µM*[quencher]	.	.	?	11.4%
CC1=Nc2ccccc2/C1=C\c1sc(Nc2ccc(C)cc2)nc1O	?	11.2µM*[quencher]	9.3%	-4.4%	7.94µM*	?
CC1=C(C(=O)OCc2ccc(C)cc2)C(c2ccccc2C(F)(F)F)CC(=O)N1 (stereo not given)	.	-8.6%	.	.	-6.4%	4.1%
CN1c2ccccc2C(C)(C)C12CC(c1ccc(Cl)c(S(=O)(=O)N3CCCC3)c1)=NO2 (stereo not given)	-120.9*	-8.1%	-4.1%	10.6%	-5.6%	2.6%
CCNc1ccc2noc3c2c1C(=O)c1ccccc1-3	-100.0*	?	-16.6%[46.1 µM]	-7.3%	7.94µM*	28.2µM*
CCOC(=O)c1c(C)[nH]c(C(=O)N/N=C/c2ccc(Br)cc2)c1C	-112.6*	?	11.3%	?	?	?
O=C1C2CC=C(Cl)CC2C(=O)N1CN(Cc1ccco1)CN1C(=O)C2CC=C(Cl)CC2C1=O (stereo not given)	-96.3*	-6.2%	2.3%[46.1 µM]	?	-15.1%	-1.0%
SMILES	PNC inhibitor	Tau fluor cs	NPSR antagonist	KDM4E inh	Tau ThT inhib	Tau FP inhib
CSCCOC(=O)c1[nH]c2c(c1C)C(=O)CC(c1ccco1)C2 (stereo not given)	-90.3*	-5.9%	?	-5.5%	-15.2%	5.6%
CCCC(=O)Nc1ccc(NC(=S)NC(=O)c2cccs2)cc1	.	-5.3%	-3.4%	11.0%	-17.4%	5.0%
Cc1ccc(C(=O)O/N=C\c2ccc(N3CCOCC3)c([N+](=O)[O-])c2)cc1	-24.5	-16.5%	-5.2%[46.1 µM]	1.0%	?	-6.1%
Nc1ccccc1SC1CC(=O)N(c2ccc(Cl)c(Cl)c2)C1=O (stereo not given)	.	?	38.1%	2.2%	4.9%	28.2µM*
COc1ccc(C2/C=C\CN(C(=O)Nc3ccccc3-c3ccccc3)CC(=O)N2Cc2ccc(F)cc2)cc1 (stereo not given)	.	-4.9%	10µM*	-8.0%	-11.1%	2.3%
Cc1cc(C(N)=O)c2cc(Br)ccc2n1	-89.5*	1.3%	10.5%[46.1 µM]	4.9%	-4.6%	-5.0%
COc1ccc(-n2nc(C)cc2Nc2ccccc2C(=O)O)cc1	.	-17.1%	21.9%	-10.1%	-7.4%	-4.6%
CCN1CCN(c2ncc3c(n2)CCN(Cc2ccccc2C)C3)CC1	.	0.0%	.	.	-1.4%	-0.2%
O=C(CCc1ccc(O)cc1)c1c(O)cc(O)cc1O	.	?	-17.6%[46.1 µM]	31.6µM*!	?	2.5%
Cc1cccc(N=C2NN=C(c3ccc4c(c3)OCCO4)CS2)c1	?	?	-17.8%[46.1 µM]	-4.1%	11.2µM*	-11.9%
N#CC(C#N)=C1C=CC=CN1/C(=C\c1ccccc1)C(=O)c1cccs1	27.7	?	?	-0.6%	?	11.3%
O=[N+]([O-])c1ccc(O)c(/C=N/n2cnc3ccccc32)c1	-18.3	-18.9%	-17.9%[46.1 µM]	8.5%	?	5.3%
O=C1c2ccccc2-c2onc3ccc(NCc4ccco4)c1c23	-16.4	4.47µM*[quencher]	?	-8.8%	3.16µM*	25.1µM*
COc1ccc(C)cc1NC(=O)c1c(C(=O)Nc2cccc(C)c2C)sc2nc(C)cc(=O)n12	.	-7.7%	.	.	1.8%	-4.7%
C[C@H]1Cc2c(-c3ccccc3)nc3c(c2CO1)CN(S(=O)(=O)c1ccc2c(c1)OCCN2C)CC3	.	8.1%[11.6 µM]	.	-1.4%[11.4 µM]	9.8%[11.5 µM]	1.6%[11.6 µM]
CC(=O)c1ccc(NC(=O)c2ccc(CN3C(=O)CCn4nc(C)cc43)cc2)cc1	.	-10.0%	.	.	-4.4%	-5.0%
c1coc(CN(Cc2cccs2)Cc2nnnn2C2CCCCC2)c1	-100.0*	-8.6%	-1.6%[46.1 µM]	-7.5%	-10.1%	2.2%
NNc1nc2c(F)cccc2s1	-7.5	17.8µM*[quencher]	-1.0%	-12.4%	15.8µM*	?
COc1ccc(CS(=O)(=O)/C(Cl)=C(/Cl)C(=O)Nc2ccc(OC)nc2)cc1	-5.8	-28.4%	6.31µM*	-2.9%	7.94µM*	?
Cc1ccc(N(CC(=O)N2CC(=O)Nc3ccccc32)S(=O)(=O)c2ccc3c(c2)OCCO3)cc1	-100.0*	-21.4%	-13.1%[46.1 µM]	-4.8%	-6.7%	-3.5%
CN1CCc2c(sc3c2C(=O)NC(/C=C\c2ccccc2)N3)C1 (stereo not given)	.	-17.5%	-31.1%	?	17.8µM*	-14.6%
